# Only a selection was taken, and hits are over-represented in it overall.
# Shiga toxin inh: Shiga toxin inhibition. 290,000 compounds, 9.2% hits. Vero cells, Shiga toxin protein synthesis inhibition reporter. AID 2315. inhibition, % at 38.7 µM; in the data active = inhibition mostly above about 28%, no sharp cut-off; inactive = mostly below about 43%; also: 0% is about no effect
# MARV entry inh: blocks Marburg virus binding to or entry into cells. Marburg virus pseudotyped entry inhibition, cell reporter. Potency, µM (series often up to 37.8 µM), for inactives: top-dose activity change, negative = inhibition, hits mostly inhibitors. 300,000 compounds, 1.8% hits. AID 540276; calls by dose curve; tested in HEK293 cells; also: potency is read from the fitted curve at half-maximal effect; % is scaled to controls: 0 for no effect and ±100 for the full control effect
# AMA1 RON2 block: inhibitors of Plasmodium falciparum AMA1-RON2 interaction | AlphaScreen AMA1-biotinylated RON2 peptide binding | Potency, µM (highest dose often 58.2 µM), for the others: at the highest dose activity change, negative = inhibition, usual class: inhibitors | 360,000 compounds, 0.2% hits | AID 720542; active = well fitted inhibition curve with a large enough effect; inconclusive = small, poorly fitted or top-dose-only effect; inactive = no such curve, though single readings can be large or run the other way;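 also: potency is read from the fitted curve at half-maximal effect; 0% = vehicle wells and -100% = peptide control; nearly all actives have a fitted effect of over 45% in size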
#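 AMA1 (3D7) with his tag at 25 nM final met compounds first, then biotinylated RON2 peptide at 25 nM; detection used donor plus acceptor beads, 10 µg/mL apiece, read by AlphaScreen after 30 min at room temperature.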
# CHX counter: counter-screen for Shiga toxin inhibitors: cycloheximide protein synthesis inhibition; 300,000 compounds, 12% hits; cell reporter, cycloheximide protein synthesis inhibition counterscreen; max response, %; in the data active = max response mostly above about 13%, no sharp cut-off; inactive = mostly below about 14%; also: read at 38.3 µM for the half of the compounds with a filed dose; 0% is about no effect
# Lassa entry inh: inhibitors of Lassa virus binding or cell entry; Potency, µM (series often up to 37.9 µM), without a hit: at the highest dose activity change, negative = inhibition, most hits filed as inhibitors; 300,000 compounds, 1.2% hits; Lassa virus pseudotype entry inhibition, cell reporter; calls by dose curve; tested in HEK293 cells; also: potency is read from the fitted curve at half-maximal effect; % is scaled to controls: 0 for no effect and ±100 for the full control effect; nearly all actives have a fitted effect of over 50% in size
# * = called active by the depositor; ? = inconclusive; nt = no result shown; [ ] = dose if it differs, or a comment.
SMILES,Shiga toxin inh,MARV entry inh,AMA1 RON2 block,CHX counter,Lassa entry inh
O=C(CN1CCCCC1)NCC(=O)Nc1ccc(F)c(F)c1F,nt,1%,10%[11.6 µM],nt,3%
O=C(NCCc1ccccc1)c1cccc(Br)c1,79*,nt,-4%,39*,nt
COc1cccc(C(=O)NNC(=O)c2cccnc2)c1,-7,9%[46.1 µM],-1%,7,5%[46.1 µM]
CC(/C=N/n1c(C2CCCCC2)n[nH]c1=S)=C\c1ccccc1,-9,?,36%,-3,18µM*
CCCc1ncc(CN2CCCC(C(=O)Nc3ccc(-c4cccc(OC)c4)cc3)C2)cn1 (stereo not given),15,nt,9%,20*,nt
Cn1c(=O)c2nc(Cl)n(Cc3ccc(Cl)cc3Cl)c2n(C)c1=O,nt,0%,nt,nt,nt
CN1/C(=C/C(=O)c2cccs2)Sc2ccccc21,48,-9%,nt,43*,nt
S=C(Nc1ccc2cn[nH]c2c1)Nc1ccccc1Cl,51*,-9%,17%,73*,?
COc1ccc(CCN(C)C2CCCN(S(=O)(=O)c3ccccc3F)C2)cc1OC (stereo not given),-11,nt,-6%,-2,nt
COCC(=O)Nc1ccc(OCc2ccccc2)cc1,61*,?,4%,38*,5%
CCCSc1nnc(NC(=O)Nc2ccccc2OC)s1,96*,nt,1%,34*,nt
CCOC(=O)C1CCN(Cc2cnc(Oc3ccc(C(C)(C)C)cc3)s2)CC1,7,3%,-15%,-2,9.2µM*
COc1ccccc1C(=O)N/N=C/c1cnc2ccccc2n1,125*,-19%,-2%,59*,?
c1coc(-c2nnc(-c3ccc4c(c3)OCO4)o2)c1,52*,nt,nt,22*,nt
O=C(Nc1cnn(Cc2ccc(Cl)c(Cl)c2)c1)C12CC3CC(CC(C3)C1)C2,9,13µM*,-16%,-1,?
COc1ccc(Cn2c(O)c(C=Nc3ccc(C)cc3)c3ccccc3c2=O)cc1,-3,14%,4%,-1,6%
O=C(/C=C/c1ccc(NC(=O)c2ccccc2-c2ccccc2C(=O)O)cc1)c1ccccc1,37*,nt,-13%,10*,nt
COc1ccccc1C(=O)NCCC(=O)N1CC=C(c2ccccc2)CC1,nt,-11%,0%,nt,0%
COc1ccccc1Nc1nnc(SCC(=O)N2CCCC2)s1,86,24%,9%,33*,23%
COc1ccc(C(=O)NNC(=O)OC(C)(C)C)cc1,-8,nt,-2%,1,nt
CC(C)N(CC(=O)Nc1ccc(Cl)cc1C(F)(F)F)C(=O)CCl,21,10µM*,1%,21*,?
CCOc1ccc(CNc2nc3ccccc3n2C)cc1,nt,nt,-4%,39*,nt
C[C@H](NC(=O)[C@@H]1Cc2ccccc2CN1)C(=O)Nc1ccc2c(c1)OCO2,25,nt,32%,30*,nt
Nc1nc2c(c(=O)[nH]1)CN(Cc1ccccc1)CC2,nt,nt,1%,nt,nt
COc1ccc(NC(=O)CO/N=C(\C)c2cccs2)cc1,-6,-2%[46.1 µM],-24%,13,4%[46.1 µM]
SMILES,Shiga toxin inh,MARV entry inh,AMA1 RON2 block,CHX counter,Lassa entry inh
O=C(/C=C/c1ccc2c(c1)OCO2)Nc1cccnc1,91*,nt,-1%,36*,nt
Cc1ccc(C(=O)Nc2cccc(-c3cnc4ccccc4n3)c2)cc1,-3,-6%,2%,12,-13%
COc1cc(C(=O)NCCCCc2ccccc2)cc(OC)c1OC,-11,nt,0%,-1,nt
C[C@@H]1C[C@H]2OC(=O)C3(CO3)[C@H]2[C@H](O)[C@]2(C)C(=O)C3OC3[C@@H]12 (stereo not given in full),40*,nt,nt,21*,nt
COc1ccccc1C1CC(c2ccccc2)Nc2ncnn21 (stereo not given),-10,-17%,-8%,-3,-17%
CCN(CC)c1ccc(/C=N/Nc2nn[nH]n2)cc1,26,nt,70%,7,nt
Cc1cc(NCCNC2=CC(=O)CCC2)nc2ccccc12,7,-7%,2%,-4,21%
N#CCCN(NC(=O)OCc1ccccc1)C(=O)OCc1ccccc1,nt,2%,-2%,nt,-7%
Cc1ccc(-n2c(C)nc3cc(Cl)ccc3c2=O)nc1,63*,-2%[46.1 µM],22%,28*,-2%[46.1 µM]
CN1CCS/C1=C/C=C1\SC(=S)N(CC(=O)O)C1=O,13,5%[46.1 µM],-12%,1,-18%[46.1 µM]
CCOc1ccc(NC(=O)CC(c2ccccc2)c2ccc(F)cc2)cc1 (stereo not given),-10,5%,-2%,3,14%
CCOC(=O)c1c(NC(=O)CSc2nc3cccnc3n2C)sc(C(C)=O)c1C,-6,10µM*,6%,-3,-10%
O=C(O)Cc1ccc(C(=O)c2ccccc2)s1,-10,?,-3%,-2,3%
CCCc1ccc2oc(C(=O)N(Cc3ccncc3)CC3CCCO3)c(C)c2c1 (stereo not given),20,?,-4%,12*,6.3µM*
COc1cc(CNc2ccc(CNc3ncn[nH]3)cc2)ccc1OCc1ccccc1,40*,?,-25%,48*,-29%
COc1ccccc1NC(=O)CCc1nc2ccccc2s1,55,26%[46.1 µM],30%,15*,-1%
Cc1ccc(Cn2c(CO)cnc2SCC(=O)Nc2ccc(C)c(Cl)c2)cc1,21,nt,nt,9,-7%[46.1 µM]
O=C(COC(=O)c1ccccn1)c1ccc(Br)cc1,30,15%,-11%,18,7%
O=C(/C=C\c1ccc2c(c1)OCO2)c1ccc(F)cc1,nt,-9%[14.2 µM],nt,nt,nt
CCOC(=O)c1c(NC(=O)C2C3CCC(O3)C2C(=O)O)sc(C)c1-c1ccc(C)cc1 (stereo not given),13,-2%,-4%,4,-19%
COc1ccccc1Cc1nc(-c2ccncc2)no1,21,nt,-1%,20*,nt
CC1CCN(S(=O)(=O)c2ccc3c(c2)c(=O)c(C(=O)NC(C)c2ccccc2)cn3C)CC1 (stereo not given),nt,4%[46.1 µM],nt,nt,18%[46.1 µM]
Clc1ccc(-c2csc(N3CCN(c4ccccc4)CC3)n2)cc1,7,2%,-4%,-4,3%
COc1ccc2oc(=O)c(-c3nc(C)cs3)cc2c1,45*,-15%,-4%,32*,-6%
Cc1nn(-c2ccccc2)c(C)c1/C=N/NC(=O)c1cc(-c2ccc(Br)s2)[nH]n1,-5,7.3µM*,53%,-1,6.5µM*
